Laboratory results from PubChem BioAssay (NCI).
About 79,000 compounds went through this panel and 15% of them were active in at least one assay; those are over-represented in the sample as a whole. Values without a mark were called inactive. Activity calls are given as the source filed them. Rule as the data show it: active = growth inhibition above about 70%; inactive = the rest.

How the values were obtained:
[1] = NCI Yeast Anticancer Drug Screen. Data for the rad50 strain (AID 155);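 also: 0% = growth of vehicle-only cultures of the same strain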; conditions: S. cerevisiae rad50 strain growth inhibition; at 50.0 µM; stronger effect = higher value
Procedure, shortened: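 Inhibition values express reduced yeast growth in compound-treated cultures relative to vehicle-treated controls.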

[2] = NCI Yeast Anticancer Drug Screen. Data for the mec2-1 strain (AID 157); conditions: S. cerevisiae mec2-1 strain, at 50.0 µM, stronger effect = higher value
Procedure, shortened: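 Yeast mec2-1 mutant treated with compound. Readout: growth inhibition vs vehicle controls.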

[3] = NCI Yeast Anticancer Drug Screen. Data for the sgs1 mgt1 strain (AID 161);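 also: 0% = growth of cultures given vehicle only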; conditions: S. cerevisiae sgs1 mgt1 strain, at 50.0 µM, stronger effect = higher value
Procedure, shortened: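 Inhibition of yeast growth, normalised to vehicle-treated controls, is reported for a strain bearing genetic alterations in DNA damage repair.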

[4] = NCI Yeast Anticancer Drug Screen. Data for the cln2 rad14 strain (AID 165);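 also: 0% = growth equal to vehicle treated cultures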; conditions: S. cerevisiae cln2 rad14 strain, at 50.0 µM, stronger effect = higher value
Procedure, shortened: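 cln2 rad14 yeast strain; compound exposure; growth inhibition read vs vehicle controls.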

[5] = NCI Yeast Anticancer Drug Screen. Data for the bub3 strain (AID 167); conditions: S. cerevisiae bub3 mutant strain, at 50.0 µM, stronger effect = higher value
Procedure, shortened: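 Steps: expose the mutant yeast strain to compound; grow alongside vehicle-treated cultures; measure growth; express inhibition against the vehicle cultures.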

[6] = NCI Yeast Anticancer Drug Screen. Data for the mlh1 rad18 strain (AID 175); conditions: S. cerevisiae mlh1 rad18 strain growth inhibition; at 50.0 µM; stronger effect = higher value
Procedure, shortened: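 Yeast w/ defined DNA-repair lesions; compound exposure; growth vs vehicle controls → % inhibition.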

| SMILES | growth inhibition [1] | growth inhibition [2] | growth inhibition [3] | growth inhibition [4] | growth inhibition [5] | growth inhibition [6] |
| --- | --- | --- | --- | --- | --- | --- |
| CSc1nc(COC(=O)NC(C)C)c(COC(=O)NC(C)C)n1Cc1ccccc1 | 2.45% | 3.7% | 1.35% | 1.65% | 5.4% | 2.5% |
| COc1ccc(C2C3=C(CCCC3=O)N(c3ccccc3)C3=C2C(=O)CCC3)cc1 | -67% | -18.4% | 3.3% | 19.9% | 7.4% | -27.5% |
| CC1CC(C)NC(=O)N1 (stereo not given) | -13% | 13.5% | -13.9% | 16.1% | 15.8% | 0.4% |
| Cc1cccc2c1c1ccc3c(c1n2C)C(=O)C=CC3=O | 5.05% | -12.4% | 4.6% | 18.6% | -11.2% | -5% |
| O=S1(=O)C=C(N2CCCCC2)c2ccccc21 | 2.65% | 2.05% | -4% | -13.3% | -52% | 11.8% |
| O=C(O)C(CS)(c1ccccc1)c1ccccc1 | 0.65% | 8.25% | 7.7% | 5.95% | -2.85% | 11.4% |
| CN1CCC(OC(=O)C(O)C2CCCCC2)CC1 (stereo not given) | 23.5% | 23% | 13.8% | 31.2% | 19.9% | 41.8% |
| COc1cc2c(cc1OC)C(C(c1ccccc1)c1ccccc1)N(C)CC2 (stereo not given) | 9.9% | 9.25% | -16.7% | 20.6% | 3.25% | 20.6% |
| CCCCCCCCCCCCn1c2nc(=O)[nH]c(=O)c-2nc2ccccc21 | -3.35% | 3.75% | -8.15% | 4.25% | -0.2% | -26.1% |
| CCOC(=O)C(C)(C)c1cn(C)c2ccccc12 | -7.05% | -9.9% | -2.7% | -4.8% | -6.55% | 7.4% |
| Nc1ccc(-c2ccc(Nc3cc(S(=O)(=O)O)c(N)c4c3C(=O)c3ccccc3C4=O)cc2)c(S(=O)(=O)O)c1 | -23.9% | 14.8% | -32.5% | 8.45% | -38.1% | -9.05% |
| N=C(N)S/C=C/C(=O)O | -18.8% | -17.4% | -20.5% | -4.65% | -13.8% | -19.6% |
| Nc1ccn(CCC(COCc2ccccc2)COCc2ccccc2)c(=O)n1 | 35.8% | -13.4% | 0.75% | -5.6% | -5.45% | 5.75% |
| C=Cc1ccc(C)[n+](C[Si](C)(C)O[Si](C)(C)C)c1 | -7.75% | -39% | -8.95% | 19.4% | -22.9% | -20.7% |
| Cc1ccc(C(=O)N2CCCCC2)cc1N=NN(C)C | 0.05% | -25.5% | -25.6% | 14.3% | -17.6% | -21.1% |
| Cc1ccc(NC(=O)C(C)C)cc1 | -14% | -16.6% | -13.4% | -24.2% | -19.1% | -21.2% |
| O=C(NC(Cc1ccccc1)C(=O)O)c1ccccc1 (stereo not given) | 4% | 4.9% | 24.1% | -1.6% | 6.7% | 1.55% |
| CC1=CC2=NC(=O)C(c3ccccc3)C(=O)N2C=C1 (stereo not given) | -1.05% | -27.4% | -9.95% | 12.8% | 7.5% | -19.8% |
| COCCCn1cnn2c(=O)c3ccccc3nc2c1=O | -12% | 2.85% | 23.8% | 12.4% | 21.3% | 6.25% |
| Nc1ncc(C(=O)O)c(N)n1 | 15.8% | 4.6% | 3.75% | -19.2% | -12.3% | 33.6% |

| SMILES | growth inhibition [1] | growth inhibition [2] | growth inhibition [3] | growth inhibition [4] | growth inhibition [5] | growth inhibition [6] |
| --- | --- | --- | --- | --- | --- | --- |
| O=C(O)c1ccccc1C(=O)OCc1ccccc1 | -0.15% | 16.1% | 6.25% | -11.2% | 8.25% | 11.9% |
| COC(=O)c1nc(N)nc(C(=O)OC)c1C(=O)c1cccs1 | -2.55% | -9.05% | -28.9% | -24.8% | -43% | -20.9% |
| COC(=O)c1cc(C(=O)c2ccccc2)cc2c1c(=O)[nH]c1ccccc12 | -0.95% | -7.5% | -16.4% | -5.7% | -23.9% | 6.75% |
| CC(C)(C)c1ccc(O)c(Sc2cc(C(C)(C)C)ccc2O)c1 | 5.8% | -24.9% | 7.95% | -33.4% | 12.6% | -15.2% |
| O=C(O)CCC(CCC(=O)O)(C(=O)O)C(=O)O | 5.8% | -7.85% | -6.1% | -41% | -0.85% | 2.9% |
| COC(=O)C1=CN(c2ccccc2)C(=O)C1 | 5.5% | -14.3% | -6.95% | -26.1% | -8.7% | 7.45% |
| O=C(O)C(CCCN1C(=O)c2ccccc2C1=O)N1C(=O)c2ccccc2C1=O (stereo not given) | -13.1% | -3.3% | -12.3% | -13.8% | -0.35% | -6.95% |
| CC1(C)COC(c2ccc(C(F)(F)F)cc2C(O)c2ccc3ccccc3c2)=N1 (stereo not given) | 11.8% | -2.15% | 3.8% | 10.3% | -3.3% | 10.3% |
| O=C1NC(Cc2ccc(O)cc2)C(=O)N1c1ccccc1O (stereo not given) | 2.5% | 0.95% | 5.35% | 2.5% | -6.9% | 3.5% |
| COc1ccc2c(c1OC)C(=O)C2 | -21.1% | 12.1% | -20.9% | 9% | -16.8% | -2.35% |
| Oc1cc(O)c2c(-c3c(O)c(-c4ccc(O)c(O)c4)[o+]c4cc(O)cc(O)c34)c(O)c(-c3ccc(O)c(O)c3)[o+]c2c1 | 44.4% | 4.85% | 9.6% | 11.1% | 22.7% | 21.8% |
| CC1CC=CCC1(C(=O)O)C(=O)O (stereo not given) | 0.6% | 10.1% | -10.2% | -2.05% | -21.6% | -24.1% |
| Oc1ccc(Cl)cc1/C=N\NC(=S)Nc1ccc2cn[nH]c2c1 | -2.7% | 10.1% | 13.9% | -39.4% | 20.8% | 11.3% |
| CCCCCCCCCCCCCCCCCCOCCCCCCCCCCCC | -34.8% | -15.6% | -20% | -64% | 5.05% | -17.1% |
| Cc1cn(CCCCCCCCCCCCOc2c3occc3cc3ccc(=O)oc23)c(=O)[nH]c1=O | 20.1% | 4.6% | -3.5% | 23.2% | -2.35% | 19.6% |
| CN(c1ccccc1)c1cc2c(cc1[N+](=O)[O-])no[n+]2[O-] | 97.8% (active) | 98.7% (active) | 98.3% (active) | 98% (active) | 98.2% (active) | 98.8% (active) |
| CC(=O)N(C(C)=O)c1ccccc1/C=C1\CCOC1=O | -16.4% | -18.9% | -2.25% | -5.05% | 11.6% | -17.6% |
| CCCCc1c(O)c2c(=O)[nH]c(C)nc2oc1=O | -9.8% | -5.95% | -9.65% | -13.2% | -32.4% | 10.9% |
| O=CCC(=O)c1ccc(Br)cc1 | 8.95% | 3.15% | 2.3% | 2.45% | -11.7% | 6.85% |
| CN(C)CCNc1ccc2nnn3c4ccccc4c(=O)c1c23 | 32.5% | 7.45% | 11.2% | 29.7% | 3% | 25.5% |
